# Screening results (PubChem BioAssay)
# Shown are actives, neighbours in structure and some others; about 2.7% of the full set was active somewhere.
# IP6K1 inhibitor: Primary qHTS assay for small molecule inhibitors of Inositol hexaphosphate kinase 1 (IP6K1). Inositol hexakisphosphate kinase 1 (Homo sapiens), Q92551. IP6K1 kinase, ADP-Glo luminescence, 2 h; hits give low values. activity change, % (series mostly up to about 58 µM). hit rate 0.81% among 140,000. AID 1645851, 2021; in the data active means activity change below about -25%
#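 ADP-Glo luminescence measures ADP made by human IP6K1 during a 2 h RT reaction with ATP/IP6 (mix at 1.3 mM/130 uM); top library doses 57.5 and 19.1 uM final.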
# KDM5B inhibitor: Primary screen for KDM5B Histone Demethylases FDH-coupled qHTS. KDM5B demethylase, FDH-coupled NADH fluorescence (FDH is formaldehyde dehydrogenase). Lysine-specific demethylase 5B (Homo sapiens), Q9UGL1. AID 1347165, 2019. Potency, µM (series often up to 57.7 µM), most hits filed as inhibitors. hit rate 2.6% among 220,000; active means well fitted inhibition curve with a large enough effect; inconclusive means small, poorly fitted or top-dose-only effect; inactive means no such curve, though single readings can be large or run the other way; further: nearly all actives have a fitted effect of over 70% in size
#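 qHTS format, multiple compound concentrations. Buffer 50 mM HEPES pH 7.5/0.01% Tween-20; 200 nM KDM5BΔAP final; 10 min compound preincubation; substrate-mix levels 12.5 µM peptide, 25 µM α-KG, 0.25 mM NAD⁺; 30 min RT; ΔRFU.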
# Numbers stand for hits; i = inactive; ? = inconclusive; nt = no result given.
SMILES,IP6K1 inhibitor,KDM5B inhibitor
COCCNc1cc(-c2noc([C@@H]3CCCN3C3CCN(C(C)=O)CC3)n2)ccn1,i,39.8µM
O=C(c1ccc(F)cc1Cl)N1CCc2c(nc3cc[nH]n3c2=O)C1,i,28µM
O=C(NCC1Cn2cccc2CN1Cc1ccccc1)NC1CCCCC1 (configuration not stated),i,28µM
COc1cccc(-c2ccc(C(=O)NCCNC(=O)C(C)C)cc2)c1,i,nt
Cc1ccnc(NC(=O)C2CC(=O)N(c3n[nH]c4cccc(F)c34)C2)c1 (configuration not stated),i,i
Cn1ccnc1C(NC(=O)Cc1ccc(Cl)cc1Cl)c1ccccc1F (configuration not stated),nt,i
Cc1cc(Cl)ccc1OCCCc1n[nH]c(=S)n1Cc1ccccc1,nt,i
CCCS(=O)(=O)N1CCc2n[nH]c(=O)n2CC1,i,i
CN1CCN(CC(O)CN)CC1 (configuration not stated),nt,i
O=C(NCc1ccc(Cl)cc1)c1ccc2ccnn2c1,i,35.5µM
Cc1cc(NC(=O)c2ccc(F)cc2)ccc1-c1cc2ccccc2oc1=O,i,?
Cc1ccccc1CN1CCN(c2nc3c(c(=O)[nH]c(=O)n3C)n2Cc2ccc(F)cc2)CC1,nt,i
O=C(CCC1CCN(C(=O)c2ccccc2)CC1)NCCCN1CCCc2ccccc21,i,10µM
CCOC(=O)c1c(C)[nH]c(C)c1S(=O)(=O)NCC(=O)Nc1cc(Cl)ccc1OC,i,i
O=C(c1nc(-c2ccccc2)c2ccccn12)N1CCN(c2ncccn2)CC1,i,i
Cc1cccc(Oc2cnn(-c3ccc(C(F)(F)F)cn3)c(=O)c2Cl)c1C,nt,i
O=C(c1ccn(C(F)F)n1)N1CCc2nc(-c3ccc(Cl)cc3)[nH]c2C1,i,i
O=C(Cc1ccc(F)cc1)NCC1CCN(Cc2cccs2)CC1,nt,i
CC(C)CNC(=O)c1cn2cc(-c3ccccc3)sc2n1,i,nt
COc1ccc(C(=O)N2CCN(c3nc4c(OC)cccc4s3)CC2)cc1OC,i,i
O=C(Nc1cccc(F)c1)c1cc2n(n1)CC(c1ccc(Br)cc1)OC2 (configuration not stated),i,25µM
NC(=O)c1cccc2[nH]c([C@H]3CCN(Cc4cccc(Cl)c4)C3)nc12,i,35.5µM
CC(C)C[C@@H]1N[C@H](C(=O)NC2CCC2)Cc2cn(Cc3ccccn3)c3cccc1c23,i,i
CCCC(O)CN1CCC(=O)N(CC(C)(C)C)Cc2cc3c(cc21)OCO3 (configuration not stated),i,nt
COCCOC1CN(C2CCN(C(=O)c3cccc4[nH]ccc34)CC2)C12CCCCC2 (configuration not stated),i,22.4µM
SMILES,IP6K1 inhibitor,KDM5B inhibitor
O=C(NC1CCCc2c1[nH]c1ccccc21)c1n[nH]c2c1CCC2 (configuration not stated),i,?
Cc1c(-c2ccccc2)oc2c(C(=O)OCC(=O)NC(=O)NC(C)C)cccc2c1=O,nt,i
CC(=O)Nc1ccc(NC(=O)c2cc3n(n2)CC(c2ccc(Br)cc2)OC3)cc1 (configuration not stated),i,?
O=C(C1CC(=O)N(c2n[nH]c3cccc(F)c23)C1)N1CCN(c2ccc(Cl)cc2)CC1 (configuration not stated),i,22µM
CC(C)OC(=O)N1CCC(COc2ccc3c(cnn3CCC(=O)O)c2)CC1,i,i
COc1ccc(N2Cc3cccc(C(=O)NCc4cccc(Cl)c4)c3C2=O)cc1,nt,i
Cc1nn(CC(=O)O)c(=O)c2nc(-c3ccccc3)sc12,i,31.6µM
CC1(CNc2ccccc2)COc2ccc(C(=O)NC3CCOCC3)cc2N1 (configuration not stated),i,?
Cc1nc2c(OCC(=O)OC(C)(C)C)cccn2c(=O)c1-c1cc(C)n(-c2cccc(F)c2)n1,i,?
NCC1Cn2cccc2CN1Cc1ccccc1 (configuration not stated),i,16µM
CN(CCO)C[C@@H]1CN(C(=O)c2nc3ccccc3[nH]c2=O)C[C@@H]1CO,i,28.2µM
CC(C)(C)c1nc(C(=O)N2CCOCC2)n2ccncc12,i,89µM
COc1ccc(NC(=O)NCC2Cn3cccc3CN2Cc2ccccc2)cc1 (configuration not stated),i,nt
COc1ccc2c(c1)OCC(CNC(=O)c1cnn3ccccc13)C2 (configuration not stated),i,25.1µM
CN1CCN(NC(=S)NCCc2ccccc2)CC1,nt,i
CC(C)C(C(=O)Nc1nc2ccc(S(C)(=O)=O)cc2s1)c1ccc(Cl)cc1 (configuration not stated),nt,i
CCc1ccc(NC(=O)c2cc3n(n2)CC(c2ccc4c(c2)OCO4)OC3)cc1 (configuration not stated),i,32µM
CC(C)CN1CCN(c2nc3c(c(=O)[nH]c(=O)n3C)n2Cc2ccc(Cl)c(Cl)c2)CC1,nt,i
